High-throughput results: PubChem, The Scripps Research Institute Molecular Screening Center
An excerpt weighted towards active compounds, which were near 3.4% of everything screened.
PAFAH1B3 inh – PAFAH1B3 (human) inhibition | recombinant PAFAH1B3, FP-rhodamine probe, fluorescence polarization | inhibition, % at 3.39 µM | actives 0.28% (n = 340,000) | AID 492972;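 active = inhibition above the screen-wide average of all tested compounds plus 3 SD, cut at about 25% in these data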;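 also: 0% = enzyme with DMSO only and 100% = wells lacking PAFAH1B3 protein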
pPAFAH inh – pPAFAH (human) enzyme inhibition; recombinant pPAFAH, FP-rhodamine probe fluorescence polarization; inhibition, % at 3.39 µM; AID 463082; actives 1.5% (n = 330,000);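 active = inhibition above the mean inhibition across the screen plus 3 SD, cut at about 25% in these data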;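 also: inhibitors block binding of the rhodamine activity-based probe so polarization drops; 0% = enzyme with DMSO and 100% = wells lacking pPAFAH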
Target sequence (Q13093 whole entry, looked up): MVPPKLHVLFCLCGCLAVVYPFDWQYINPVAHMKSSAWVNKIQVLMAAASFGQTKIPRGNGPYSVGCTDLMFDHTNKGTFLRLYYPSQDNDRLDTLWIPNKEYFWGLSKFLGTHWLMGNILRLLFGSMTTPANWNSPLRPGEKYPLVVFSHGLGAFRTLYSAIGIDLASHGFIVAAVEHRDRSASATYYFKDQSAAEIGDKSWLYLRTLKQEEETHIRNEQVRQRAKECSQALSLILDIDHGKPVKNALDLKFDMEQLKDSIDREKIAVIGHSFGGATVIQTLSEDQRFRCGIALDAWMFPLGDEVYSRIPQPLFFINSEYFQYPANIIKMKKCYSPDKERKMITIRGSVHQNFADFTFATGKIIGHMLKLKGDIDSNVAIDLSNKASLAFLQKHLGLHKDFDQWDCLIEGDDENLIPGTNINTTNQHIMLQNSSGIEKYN
PP1 inh – PP1-alpha (human) inhibition in PP5 counter-screen. P62136. purified PP1alpha, OMFP fluorescence. inhibition, % at 6.7 µM. actives 0.9% (n = 320,000). AID 2235;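 active = inhibition above the mean inhibition of all tested compounds plus 3 SD, computed separately for each screening campaign, cut at about 15% in these data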
PAFAH2 FP inh – PAFAH2 (human) inhibition; recombinant PAFAH2, FP-rhodamine activity probe, fluorescence polarization; Q99487; inhibition, % at 3.39 µM; actives 0.99% (n = 340,000);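 active = inhibition above the mean over all tested compounds plus 3 SD, cut at about 30% in these data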;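 also: inhibitors block probe labeling of enzyme so polarization drops; 0% = enzyme with DMSO and 100% = wells lacking PAFAH2 protein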
PP5 primary – PP5 (human) phosphatase inhibition; P53041; purified PP5c, OMFP substrate fluorescence; inhibition, % at 6.7 µM; actives 0.18% (n = 320,000); AID 1987;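 active = inhibition above the campaign's mean inhibition across all tested compounds plus 3 SD, cut at about 9.5% in these data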;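 also: 0% = DMSO only and 100% = 100 µM cantharidin control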
PAFAH1B2 inh – blocks human PAF acetylhydrolase 1b catalytic subunit 2; P68402; recombinant PAFAH1B2, FP-rhodamine activity probe, fluorescence polarization; inhibition, % at 3.39 µM; actives 1.2% (n = 340,000);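 active = inhibition above the mean of all tested compounds plus 3 SD, cut at about 24% in these data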;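 also: 0% = enzyme with DMSO and 100% = wells lacking PAFAH1B2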
PAFAH2 confirm – confirmation of human PAFAH2 inhibitors; shares compounds with PAFAH2 FP inh; recombinant PAFAH2, FP-rhodamine activity probe, fluorescence polarization; inhibition, % at 3.39 µM; actives 65% (n = 2,300); AID 493030;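 active = mean inhibition over three repeats above a set limit taken from the earlier primary screen, cut at about 30% in these data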;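 also: inhibitor blocks binding of rhodamine activity probe so polarization falls; 0% = enzyme with DMSO and 100% = wells lacking PAFAH2 protein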
Starred values were filed as active, the others as inactive; · = no result given.

SMILES	PAFAH1B3 inh	pPAFAH inh	PP1 inh	PAFAH2 FP inh	PP5 primary	PAFAH1B2 inh	PAFAH2 confirm
Cc1noc(C)c1COC(=O)CNC(=O)c1ccc(Cl)cc1	-2	4	3	4	-3	4	·
O=C(COC(=O)C1=COCCO1)Nc1ccc(Oc2ccccc2)cc1	-1	6	-3	83*	5	-4	77*
O=C(O)CN1C(=O)/C(=C\c2cc(Br)ccc2OCc2ccc(Cl)cc2)SC1=S	9	·	·	32*	·	20	20
Cc1ccc(NC(=O)C2CC(=O)n3ncnc3N2)cc1C (stereo not drawn)	-5	3	-7	-5	0	2	·
CCN(CC)c1ccc(C(=O)OCC(=O)N2CCCC2)cc1	3	11	0	36*	-1	0	20
Cc1ccc(NC(=O)COC(=O)c2ccc(C)c(S(=O)(=O)N3CCOCC3)c2)cc1	8	·	·	71*	·	5	71*
Cc1ccc(S(=O)(=O)N2CCN(C(=O)COc3ccc(-c4nnco4)cc3)CC2)cc1	-4	6	0	1	2	7	·
COC/C=C/C1=CC2=CC(=O)C(C)(OC(=O)c3cnc4ccccc4n3)C(=O)C2=CN1C(CO)CO (stereo not drawn)	9	8	-3	-6	2	1	·
COc1cc(/C=C/C(=O)OCC(=O)Nc2cc(S(=O)(=O)N3CCCCC3)ccc2C)ccc1O	-5	12	1	75*	1	-2	79*
CN(C)/C=N/NC(=O)c1ccccc1Cl	-1	0	-2	0	-4	5	·
Cc1ccccc1NC1=C(Cl)C(=O)OC1OC(=O)c1ccco1 (stereo not drawn)	5	5	-3	2	0	1	·
CCN(c1ccccc1)S(=O)(=O)c1ccc(Cl)c(NC(=O)COC(=O)c2ccc(Cl)c(N)c2)c1	6	19	5	40*	4	8	20
Cc1cc(NC(=O)COC(=O)c2ccc(C)c(C)c2)no1	4	4	·	52*	·	-1	34*
COc1cc(/C=C/C(=O)OCC(=O)NC(=O)NC2CCCC2)ccc1OCC#N	3	·	·	13	·	4	·
CN(C)S(=O)(=O)c1ccc(Cl)c(NC(=O)COC(=O)/C=C/c2ccco2)c1	1	2	4	46*	2	0	47*
CCN1CC(O)=C(c2nc3ccccc3s2)C1=N	5	21	0	52*	0	0	23
Cc1ccc(S(=O)(=O)N2CCOCC2)cc1C(=O)OCC(=O)Nc1ccc2c(c1)OCO2	8	4	-2	37*	0	3	23
Cc1cccc(C)c1-n1c(C)cc(/C=N/NC(=O)CSc2ncccn2)c1C	1	12	-2	38*	2	3	24
O=C(COC(=O)c1c(Cl)cccc1Cl)NCc1cccs1	2	4	·	-1	·	6	·
Cn1c(SCC(=O)c2ccc(O)c(O)c2)nnc1-c1ccccc1	6	·	·	19	·	10	·
CCCc1cc(=O)[nH]c(SCCOC(=O)c2ccccc2)n1	-1	4	-1	1	-1	2	·
O=C(COC(=O)c1ccc(F)cc1)NC1CC1	8	1	-5	22	3	4	·
CCC(C)c1ccccc1NC(=O)COC(=O)c1ccc(C)c(NC(=O)c2ccco2)c1 (stereo not drawn)	4	1	-1	78*	2	-1	74*
COc1cc(C2Nc3ccc4ccccc4c3C3=C2C(=O)CC(C)(C)C3)ccc1OCC(=O)O (stereo not drawn)	14	0	-2	-1	-1	2	·
Cc1ccc(NC(=O)COC(=O)/C=C/c2ccccc2)cc1S(=O)(=O)N1CCOCC1	-4	-1	-5	58*	-3	1	34*
SMILES	PAFAH1B3 inh	pPAFAH inh	PP1 inh	PAFAH2 FP inh	PP5 primary	PAFAH1B2 inh	PAFAH2 confirm
Cc1cccn2c(=O)nc(SCC(=O)c3ccc(Cl)cc3)nc12	4	8	-2	7	0	11	·
O=C(N/N=C/c1cccc(Cl)c1)C(c1ccncc1)N1CCOCC1 (stereo not drawn)	2	7	0	50*	1	3	41*
NC(=O)COC(=O)c1ccccc1SCC(=O)NC1CCCCCCC1	-4	6	-6	39*	-1	7	37*
CCN(c1ccccc1)S(=O)(=O)c1ccc(OC)c(NC(=O)Cc2ccccc2OC)c1	7	1	2	30*	3	0	16
COc1cccc(/C=C/C(=O)OCC(=O)Nc2cccc(S(=O)(=O)N3CCOCC3)c2)c1OC	-2	3	-1	59*	-1	1	58*
CCCCCN=C(C)c1c(O)c2ccccc2oc1=O	9	2	-1	-6	1	0	·
